Compound activity: PubChem, National Center for Advancing Translational Sciences (NCATS)
ERK EGF inh: EGF-driven ERK pathway inhibition; HEK293-V1b, EGF-stimulated phospho-ERK AlphaScreen; Potency, µM (series often up to 11.5 µM), without a hit: at the top dose activity change, negative = inhibition, usual class: inhibitors; hit rate 0.41% among 130,000; AID 1454; active = well fitted inhibition curve with a large enough effect;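 also: plate controls were stimulated vehicle wells for no effect and unstimulated vehicle basal for full effect; nearly all actives have a fitted effect of over 55% in size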
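In this qHTS, HEK293 cells with stable type-1 vasopressin (V1b) receptor were exposed to compound at 37C for 30 min, stimulated 5 min with EGF at 25 nM, lysed, and probed for phospho-ERK by AlphaScreen.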
Starred values were filed as active, the others as inactive; [ ] = dose if it differs, or a comment. This excerpt belongs to a sample that is enriched for hits. Potency is read from the fitted curve at half-maximal effect.

SMILES	ERK EGF inh
NCCC[C@@H](CC(=O)N[C@@H]1CCCC[C@H]1C(=O)N[C@H](CC(=O)N[C@@H](CCC(=O)O)CC(=O)O)Cc1c[nH]c2ccccc12)NC(=O)C[C@H](Cc1ccccc1)NC(=O)[C@@H]1CNCC[C@H]1N	-11%
Cc1cc(C)nc(S/C=C/C(=O)c2ccccc2F)n1	28µM*
Cn1cccc1/C=N/N1CCN(Cc2cccc3ccccc23)CC1	18µM*
C=C(C(C)=O)C(O)/C=C/c1ccco1 (configuration not stated)	-5%
COc1cccc([C@@H]2Oc3ccc(Br)cc3C[C@H]2OC(=O)Nc2ccc(C)c(Br)c2)c1	-5%
Cc1nc(NC2CCCCC2)c2nc(-c3ccccc3)n(CCCN(C)C)c2n1	4%
O=C(Nc1cccc(F)c1)N1CC2(CCN(C(=O)c3ccncc3)CC2)C1	-19%
O=C(CCNC(=O)c1ccccc1Cl)Nc1cc(C(F)(F)F)ccc1Cl	0%
COc1ccccc1NS(=O)(=O)c1cccc(NC(=O)Nc2ccc(Cl)cc2)c1	28µM*
CC(C)C[C@@H](CC(=O)N[C@H](CC(=O)N[C@@H]1CCCC[C@H]1C(=O)N[C@H](CC(=O)N[C@@H](CCC(=O)O)CC(=O)O)Cc1c[nH]c2ccccc12)C(C)C)NC(=O)[C@@H]1CCCC[C@H]1N	-11%
COc1ccc(N)c2c1C(=O)c1ccccc1C2=O	20µM*
Cc1nc2cc(C)c(C)cc2s1	-20%[57.5 µM]
COc1ccc(C=C2C(=O)c3ccccc3C2=O)cc1O	-2%
CC1=NN(c2ccccc2)C(=O)/C1=C\c1cc(C)n(-c2cccnc2)c1C	-2%[57.5 µM]
CC(C)C(=O)N1CCN(c2ccc(NC(=O)COc3ccccc3[N+](=O)[O-])cc2)CC1	32µM*
Cc1cccn2c1nc(=S)n2C(=O)c1ccco1	-2%
COc1cccc(/C=N/Nc2ncnc(Cl)c2N)c1O	-4%
O=C1Nc2ccc(Br)cc2/C1=C/C(=O)c1ccc2c(c1)OCO2	32µM*
Cc1[nH]n(-c2ccccc2)c(=O)c1N=Nc1ccccc1	16µM*
COc1ccc2c(c1)O[C@@H](c1cccc(C(F)(F)F)c1)[C@H](OC(=O)NS(=O)(=O)c1ccc(F)cc1)C2=O	-2%
CCCCC/C=C\C/C=C\C/C=C\C=C\C(O)CCCC(=O)O (configuration not stated)	-9%
Cc1ccc(C)n1-c1ccc(N2CCOCC2)c([N+](=O)[O-])c1	-5%[57.5 µM]
CCc1c(C)sc(NC(=S)Nc2nc(C)cc(C)n2)c1C(=O)OC	-1%
CC/C=C\C/C=C\C/C=C\C/C=C\C/C=C\C/C=C\CCC(=O)NCCCC(=O)O	-11%
c1cncc(N=c2scc(-c3cccc4ccccc34)n2CCCn2ccnc2)c1	7%
SMILES	ERK EGF inh
O=C(O)CCC/C=C\C/C=C\C=C\[C@@H](O)C/C=C\CCCCCO	-8%
Cc1ccc(/C=N/N2CCN(c3ccccc3)CC2)cc1	0%
CC(=O)NCCNc1ncnc2ccc(-c3ccc(C(=O)N(C)C)cc3)cc12	16%
CCCCC1=CC2=C(OC(C)=O)C(=O)C(C)(OC(=O)CCC(=O)OC)C(=O)C2=CO1 (configuration not stated)	-1%
COc1ccc(S(=O)(=O)N2CCOCC2)cc1Br	1%
COc1cccc(CS(=O)(=O)c2ccccc2)c1	-4%
COC(=O)c1ccc(C(/C=C/[C@@H](C)C(=O)N[C@H](C)CO)NC(=O)OCc2ccccc2)cc1 (some centres not stated)	2%
O=[N+]([O-])c1ccc(N2CCN(c3ccccc3O)CC2)c(Cl)c1	21%
c1ccc(-c2csc3ncnc(NCCCN4CCOCC4)c23)cc1	5%
CN(C)c1ncc2ncc(=O)n(Cc3cccs3)c2n1	5%
COC(=O)C1(C(=O)OC)C/C=C\Cc2ccccc2[C@@H]1C[N+](=O)[O-]	-2%
O=c1c(O)c(-c2ccc(O)c(O)c2)oc2c(OC3OC(CO)C(O)C(O)C3O)c(O)cc(O)c12 (configuration not stated)	11%
O=C1C=C(Nc2ccc(Cl)cc2)CC(c2ccc(Cl)cc2)C1 (configuration not stated)	14µM*
Cc1nc(NCc2ccccc2)c2nc(-c3ccccc3)n(C(C)CN(C)C)c2n1 (configuration not stated)	-5%
COc1cccc([C@@H]2Oc3ccc(Br)cc3C(=O)[C@H]2OC(=O)Nc2cc(OC)c(OC)c(OC)c2)c1	-1%
COC(=O)c1ccc(NC(=S)NN2CCCCC2c2cccnc2)cc1 (configuration not stated)	9%[57.5 µM]
CCCn1c(-c2ccc(F)cc2)nc2c(NCC(C)(C)CN(C)C)nc(C)nc21	-4%
CNc1ncncc1-c1ccc(C(=O)N(C)C)cc1	13%
COc1ccc(/C=C\C(=O)Nc2ccccc2C(=O)O)cc1OC	-19%
O=C(Nc1ccc(Cl)c(Cl)c1)c1ccc(Cl)c(Cl)c1	-8%[57.5 µM]
Oc1ccc2ccccc2c1N=Nc1ccc(F)cc1	13µM*
CC1CCCN(C2=C(NS(=O)(=O)c3ccc(Cl)cc3)C(=O)c3ccccc3C2=O)C1 (configuration not stated)	10µM*
CCCOc1ccc(Br)cc1-c1cc(-c2ccc(Cl)cc2)[nH]c1-c1ccncc1	-4%
Cc1cccc2cc(/C=N/NC(=O)c3ccncc3)c(Cl)nc12	-3%[57.5 µM]
CCc1ccc(Nc2c([N+](=O)[O-])c(=O)oc3ccccc23)cc1	18µM*
SMILES	ERK EGF inh
O=C1CCCC(C(C(=O)OCc2ccccc2)C(=O)OCc2ccccc2)C1 (configuration not stated)	-10%
COc1cc(/C=C2/C(=O)NN(c3cccc(C)c3)C2=O)cc([N+](=O)[O-])c1O	-4%
CCN(CC)S(=O)(=O)c1ccc(Cl)c(NC(=O)COC(=O)c2ccc(O)cc2)c1	28µM*
Oc1[nH]c2ccccc2c1N=Nc1ccccc1	5%[57.5 µM]
CC(C)OCCCNC1=C(Cl)C(=O)c2ccccc2C1=O	28µM*
CCCONC(=O)Nc1ccccc1[N+](=O)[O-]	4%
CC1(C)C=Cc2c(cc3occ(-c4ccc5c(c4)OCO5)c(=O)c3c2O)O1	12%
COC1=C(OC)C(=O)c2ccccc2C1=O	10%
CC1O[C@@H](O[C@H]2C(Oc3cc(O)c4c(c3)OC(c3ccc(O)cc3)CC4=O)OC(CO)C(O)C2O)C(O)C(O)C1O (some centres not stated)	12%
O=C(/C=C/c1ccco1)Nc1nc(-c2ccccc2)cs1	25µM*
COC1=C(C(=O)c2ccccc2)C(=O)C2(CC=C(C)C)C[C@H](C(=O)OCC(F)(F)F)C(C)(C)[C@@]1(CC=C(C)C)C2=O (tested in a mixture with another compound)	-1%
CC1(C)OC(=O)C(=NNc2ccccc2[N+](=O)[O-])C(=O)O1	6%[57.5 µM]
O=C1CC(c2ccccc2)CC(O)=C1C=Nc1ccc(Cl)cc1 (configuration not stated)	5%
COc1cc(C(CCN2CCOCC2)c2c(OC)cc(OC)c3c2OC(=O)CC3c2ccc(N(C)C)cc2)cc(OC)c1OC (configuration not stated)	-15%[57.5 µM]
Cc1ccc(S(=O)(=O)Nc2cnc3ccccc3c2)cc1	-3%
O=C1C(Cl)=C(N2CCN(c3ccccc3[N+](=O)[O-])CC2)C(=O)c2ccccc21	25µM*
O=CN1CCc2c([nH]c3ccccc23)C1c1cccc2cccnc12 (configuration not stated)	6%
CCOC(=O)c1cc(NC(=O)COc2ccc([N+](=O)[O-])cc2)cc(C(=O)OCC)c1	-1%
Cc1ccc(S(=O)(=O)OCCc2ccccc2)cc1	-12%
CC(=O)CC(=O)[C@@]1(O)CC[C@@H]2[C@@H]3C=C(C)C4=CC(=O)CC[C@@H]4[C@H]3CC[C@]21C	-3%[25.7 µM]
O=C(c1cccc(F)c1)N1CCC2(CC1)CN(c1ncccn1)C2	-3%
CCNc1ncc2nc(-c3ccc(Cl)cc3)c(=O)n(C3CC3)c2n1	-3%
